Reference: PubChem BioAssay (NCATS)
Results filed as inconclusive are left out. Unmarked numbers belong to inactive results. Calls come from the whole dose curve.

Test: Cell Viability - HepG2 (AID 433);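 note: cells exposed to compound for 40 hours; potency for ATP loss meaning cytotoxicity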
Conditions: qHTS
Outline: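 In this qHTS format, a 40 h, 37 °C compound incubation of HepG2 cells in complete medium precedes a 20 min CellTiter-Glo step at room temperature. Tamoxifen and doxorubicin serve as positive controls; Hill-equation fits yield AC50.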
Potency is the fitted concentration of half-maximal effect.

| SMILES | Potency [µM] |
| --- | --- |
| CC(=O)Nc1ccccc1 | > 92 |
| CC(=O)Nc1cccc(O)c1 | > 92 |
| CCN(CC)C(=O)c1cccc(C)c1 | > 92 |
| O=C1C(c2[nH]c3ccccc3c2O)=Nc2ccccc21 | > 92 |
| Cc1c(N(C)C)c(=O)n(-c2ccccc2)n1C | > 92 |
| CC(=O)OCC(COC(C)=O)OC(C)=O | > 92 |
| COc1ccc(O)cc1 | > 92 |
| CCCCCCCC(=O)OCC(COC(=O)CCCCCCC)OC(=O)CCCCCCC | > 92 |
| C=CCNC(N)=S | > 92 |
| CC1CC(OC(=O)c2ccccc2O)CC(C)(C)C1 (stereo not drawn) | > 92 |
| FC(F)(F)C(Cl)Br (stereo not drawn) | > 92 |
| CCCCCC(N)=O | > 92 |
| O=C(c1ccccc1)C(O)c1ccccc1 (stereo not drawn) | > 92 |
| Cc1cc(=O)[nH]c(=S)[nH]1 | > 92 |
| CCCC(O)C(CC)CO (stereo not drawn) | > 92 |
| CC(=O)Nc1ccc(C(=O)O)cc1 | > 92 |
| O=C(O)CCCCC1CCSS1 (stereo not drawn) | > 92 |
| O=C1c2cccc(O)c2C(=O)c2c(O)cccc21 | > 92 |
